The record followed here is PubChem BioAssay (Tox21).

Results filed as inconclusive are left out. Calls of active or inactive are those of the source. Unless noted, calls come from the whole dose curve; as a rule, active = well fitted cell-killing curve with a large enough effect in the repeat runs; inconclusive = weak or mixed curves, or effect the other way; inactive = no such curve, though single readings can be large or run the other way.

Bile acid receptor (Homo sapiens), sequence (Q96RI1 whole entry, looked up): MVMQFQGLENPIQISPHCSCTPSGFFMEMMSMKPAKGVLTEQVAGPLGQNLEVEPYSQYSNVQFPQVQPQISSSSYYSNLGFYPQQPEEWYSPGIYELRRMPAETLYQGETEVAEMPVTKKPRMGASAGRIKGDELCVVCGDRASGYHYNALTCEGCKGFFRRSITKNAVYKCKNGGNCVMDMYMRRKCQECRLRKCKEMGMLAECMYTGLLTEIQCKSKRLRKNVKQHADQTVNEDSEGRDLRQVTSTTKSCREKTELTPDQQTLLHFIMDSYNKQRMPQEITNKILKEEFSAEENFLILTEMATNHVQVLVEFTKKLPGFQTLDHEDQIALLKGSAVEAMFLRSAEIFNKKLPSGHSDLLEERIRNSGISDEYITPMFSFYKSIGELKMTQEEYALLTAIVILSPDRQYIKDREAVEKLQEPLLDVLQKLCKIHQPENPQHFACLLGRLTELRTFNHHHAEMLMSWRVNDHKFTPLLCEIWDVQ

For one test, the target named is Peroxisome proliferator-activated receptor delta (Homo sapiens) (UniProt Q03181). Nature of the test: qHTS assay to identify small molecule antagonists of the peroxisome proliferator-activated receptor delta (PPARd) signaling pathway (AID 743215; active = well fitted inhibition curve with a large enough effect in the signal ratio in the repeat runs, not every such curve was filed as active; the % refers to the signal ratio;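 note: cells stimulated with agonist L165041 at 300 nM final during compound exposure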). The conditions noted are these: HEK293H PPARd-UAS-bla, beta-lactamase FRET ratio, antagonist, 17 h; series mostly up to 62 µM. The essentials: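 Read-out is beta-lactamase FRET fluorescence, measured 2 h after substrate addition at room temperature. Beforehand, UAS-bla HEK293H cells carrying the PPARd reporter were exposed to compounds with L165041 at 300 nM final for 17 h at 37 C.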
Peroxisome proliferator-activated receptor delta (Homo sapiens), sequence (Q03181 whole entry, looked up): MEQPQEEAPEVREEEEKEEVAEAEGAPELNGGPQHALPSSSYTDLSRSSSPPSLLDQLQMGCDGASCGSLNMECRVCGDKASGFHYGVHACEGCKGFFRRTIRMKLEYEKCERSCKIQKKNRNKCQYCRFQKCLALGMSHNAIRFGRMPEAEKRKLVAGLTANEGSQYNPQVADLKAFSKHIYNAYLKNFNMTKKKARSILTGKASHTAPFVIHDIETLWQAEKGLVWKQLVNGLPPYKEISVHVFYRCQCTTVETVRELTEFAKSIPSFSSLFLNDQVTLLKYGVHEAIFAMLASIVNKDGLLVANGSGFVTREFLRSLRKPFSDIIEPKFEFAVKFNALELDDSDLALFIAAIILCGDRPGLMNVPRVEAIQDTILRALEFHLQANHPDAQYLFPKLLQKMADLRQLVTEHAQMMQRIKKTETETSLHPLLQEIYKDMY
On the technique in general: qHTS replaces the single test concentration by a dilution series.
As for `CCCCOCC(C)OCC(C)O` (stereo unspecified), the result was inactive. Still for that read-out and setting: next, `CC(C)=CC(=O)O`: “inactive”.

Take `CN(C)CCOC(c1ccc(Cl)cc1)c1ccccn1` (stereo unspecified): the outcome was inactive. The same measure, in the same setting: next, `Cc1ccc(N)cc1[N+](=O)[O-]`: “inactive”; `C=C(C)C(=O)OCCC(C)OC(=O)C(=C)C` (stereo unspecified): “inactive”. The same measure, in the same setting: next, `CCCCCCCCCCCCCCCCCCOCC(O)CO` (stereo unspecified): “inactive”; `Cc1ccccc1C(=O)O`: “inactive”. The same measure, in the same setting: next, `CCN(CC)C(=O)c1ccc(O)c(OC)c1`: “inactive”; `C#CC(C)(O)CC(C)C` (stereo unspecified): “inactive”. As for `COc1cc(O)cc(O)c1`, the outcome was inactive. The same measure, in the same setting: next, `Oc1cc(O)c2c(c1)O[C@H](c1ccc(O)c(O)c1)[C@H](O)C2`: “inactive”; `CCCCc1ccc2cccc(S(=O)(=O)O)c2c1`: “inactive”. Same read-out and setting: next, `CCO[Si](C)(OCC)OCC`: “inactive”; `N#CCN(CC#N)CCN(CC#N)CC#N`: “inactive”. Still for that read-out and setting: next, `Cc1c(C)n(CCN(C)C)c2ccc(C(=O)OCCN(C)C)cc12`: “inactive”.

For the molecule `CCCCCN(CCCCC)C(=O)C(CCC(=O)O)NC(=O)c1ccc(Cl)c(Cl)c1` (stereo unspecified), the outcome was inactive.

Take `NC(=O)c1c(Cl)cccc1Cl`: the outcome was inactive. The same measure, in the same setting: next, `C1CCCCCCCCCCC1`: “inactive”; `NS(=O)(=O)c1cc(C2(O)NC(=O)c3ccccc32)ccc1Cl` (stereo unspecified): “inactive”.

For the molecule `C=CC(=O)N1CCOCC1`, the result was inactive. Still for that read-out and setting: next, `CCCCCCCCCCC1CO1` (stereo unspecified): “inactive”.

For another test, the target named is Bile acid receptor (Homo sapiens) (UniProt Q96RI1). Put plainly: qHTS assay to identify small molecule antagonists of the farnesoid-X-receptor (FXR) signaling pathway (AID 743217; active = well fitted inhibition curve with a large enough effect in the signal ratio in the repeat runs, not every such curve was filed as active; the % refers to the signal ratio). The conditions noted are these: HEK293T FXR-UAS-bla, beta-lactamase ratio, CDCA-stimulated, 16 h; series mostly up to 62.6 µM. The essentials:
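HEK 293T FXR-UAS-bla, 5000 cells/well; compound + CDCA 50 uM final; 16 h, 37 °C; B/G FRET substrate 2 h RT; fluorescence.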
As for `CCCCOCC(C)OCC(C)O` (stereo unspecified), the outcome was inactive. On the same count and under the same terms, next, `COc1cc(O)cc(O)c1`: “inactive”.

As for `CC1=CCC2C(C1)C2(C)C` (stereo unspecified), the result was inactive. For `NC(=O)c1c(Cl)cccc1Cl`, the result was inactive.

Test system in another test: not listed separately
Nature of the test: qHTS assay to identify small molecule agonists of the farnesoid-X-receptor (FXR) signaling pathway - cell viability counter screen (AID 743218). Note: nearly all actives have a fitted effect of over 45% in size. As to conditions: FXR-bla HEK293T viability, CellTiter-Glo luminescence, 16 h; series mostly up to 62.6 µM. Summed up: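 HEK 293T FXR-bla cells; 5 h pre-incubation, 16 h compound exposure at 37 C; LiveBLAzer substrate 2 h RT, then CellTiter-Glo 30 min RT, luminescence.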
For `Nc1cc(C(Cl)=C(Cl)Cl)c(S(N)(=O)=O)cc1S(N)(=O)=O`, the outcome was inactive.

Turning to `CCCCOCC(C)OCC(C)O` (stereo unspecified), the result was inactive. On to `C=CC(=O)OCCCCCC`, for which the molecule was called inactive. On the same count and under the same terms, next, `CC(C)=CC(=O)O`: “inactive”; `Cc1ccc(N)cc1[N+](=O)[O-]`: “inactive”; `Cc1nccn1CC1CCc2c(c3ccccc3n2C)C1=O` (stereo unspecified): “inactive”. On the same count and under the same terms, next, `C=C(C)C(=O)OCCC(C)OC(=O)C(=C)C` (stereo unspecified): “inactive”; `CCCCCCCCCCCCCCCCCCOCC(O)CO` (stereo unspecified): “inactive”. On the same count and under the same terms, next, `Cc1ccccc1C(=O)O`: “inactive”; `C#CC(C)(O)CC(C)C` (stereo unspecified): “inactive”. For the molecule `CO`, the call was inactive. The same measure, in the same setting: next, `C/C=C1\C(=O)C[C@H]2[C@@H]3CCC4=CC(=O)CC[C@]4(C)[C@H]3CC[C@]12C`: “inactive”.

For the molecule `COc1cc(O)cc(O)c1`, the call was inactive. The same measure, in the same setting: next, `Oc1cc(O)c2c(c1)O[C@H](c1ccc(O)c(O)c1)[C@H](O)C2`: “inactive”; `CCCCc1ccc2cccc(S(=O)(=O)O)c2c1`: “inactive”. The same measure, in the same setting: next, `c1ccc(CCCc2ccccn2)cc1`: “inactive”.

`CC(C)c1ccc2oc3nc(N)c(C(=O)O)cc3c(=O)c2c1`: the result was inactive. Turning to `Cc1c(C)n(CCN(C)C)c2ccc(C(=O)OCCN(C)C)cc12`, the result was inactive.

Consider `CCCCCN(CCCCC)C(=O)C(CCC(=O)O)NC(=O)c1ccc(Cl)c(Cl)c1` (stereo unspecified), for which the result was inactive. The same measure, in the same setting: next, `NC(=O)c1c(Cl)cccc1Cl`: “inactive”; `C=CCn1c(=O)n([C@@H]2O[C@H](CO)[C@@H](O)[C@H]2O)c2nc(N)[nH]c(=O)c21`: “inactive”; `C1CCCCCCCCCCC1`: “inactive”. For `CCCC(C)C(=O)O` (stereo unspecified), the outcome was inactive. Still for that read-out and setting: next, `CCCCCCCCCCC1CO1` (stereo unspecified): “inactive”. Same read-out and setting: next, `OC1OC[C@@H](O)[C@H](O)[C@H]1O` (stereo partly specified): “inactive”; `CC(C)=CCC/C(C)=C/C(=O)O`: “inactive”.
